The record followed here is PubChem BioAssay AID624496 (National Center for Advancing Translational Sciences (NCATS), 2012).

Results filed as inconclusive are left out. Calls of active or inactive are those of the source. Calls follow the shape of the dose curve; as a rule, active = well fitted inhibition curve with a large enough effect; inconclusive = small, poorly fitted or top-dose-only effect, or another doubt; inactive = no such curve, though single readings can be large or run the other way.

This assay deals with D(2) dopamine receptor (Homo sapiens) (UniProt P14416). Nature of the assay: HTS Assay for Allosteric Antagonists of the Human D2 Dopamine Receptor: SAR in Primary Assay. The settings on record: HEK293 T-REx D2 cells, calcium flux, dopamine EC80 antagonism; activity, negative = inhibition: at 41.8 µM (top of the series) unless noted. The text has this: Dopamine receptors (DARs) are involved in the etiology and/or therapy of a number of neuropsychiatric and endocrine disorders. For instance, all receptor-based antiparkinsonian drugs work via stimulating the D2 DAR subtype whereas all FDA-approved antipsychotic agents are antagonists of this receptor. […] There are three different types of allosteric modulators that we are seeking, two of which will stimulate or augment receptor signaling, allosteric agonists and potentiators, while the third, allosteric antagonists, will attenuate receptor signaling. The present project is looking for compound antagonism after an EC80 addition of dopamine by tracking calcium flux in a […], inducible Hek293 Trex D2 cell line, which act through an allosteric site. NIH Chemical Genomics Center [NCGC] NIH Molecular Libraries Probe Centers Network [MLPCN] MLPCN Grant: NS064831 Assay Submitter (PI): David Sibley
Chain of D(2) dopamine receptor (Homo sapiens) (P14416 whole entry, looked up): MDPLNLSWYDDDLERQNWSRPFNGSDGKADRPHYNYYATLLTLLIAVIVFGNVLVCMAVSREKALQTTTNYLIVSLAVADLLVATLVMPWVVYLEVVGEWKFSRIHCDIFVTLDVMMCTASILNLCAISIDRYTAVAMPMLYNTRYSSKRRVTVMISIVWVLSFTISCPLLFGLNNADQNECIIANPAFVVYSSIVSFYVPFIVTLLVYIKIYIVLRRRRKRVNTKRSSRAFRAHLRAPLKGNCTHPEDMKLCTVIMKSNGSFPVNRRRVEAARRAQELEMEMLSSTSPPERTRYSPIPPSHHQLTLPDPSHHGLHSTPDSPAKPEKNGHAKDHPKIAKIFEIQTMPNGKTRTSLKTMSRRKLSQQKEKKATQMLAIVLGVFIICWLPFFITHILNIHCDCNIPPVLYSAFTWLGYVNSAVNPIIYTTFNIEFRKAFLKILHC
Freshly passaged cells are plated in 1536 well black, clear bottom plates at a density of 4000 cells/well in 3 ul of complete media containing 1x tetracycline inducer. After an overnight incubation at 30 deg C in 5% CO2, cells are loaded with 2 ul of the no wash Calcium Assay Kit (ABD Bioquest) and incubated at room temperature for 30 to 90 minutes. Agonist read: A 10 cycle (1 second/cycle) baseline measurement is taken and then the FDSS online 1536 pintool delivers 23 nl of compound library (as well as dopamine controls) to the plate. The plate is measured for kinetically at 1 cycle/sec for 180 seconds. Following the 180 second read, 1 ul of an EC80 (negative modulation assay) is delivered by an onboard pipette head. Measurements are taken kinetically for an additional 180 seconds.
Regarding `CCN1C(=O)c2ccccc2S(=O)c2ccc(C(=O)NCc3ccc(F)cc3)cc21` (stereo unspecified), the Potency was 705 nM (active).

On to `CCN1C(=O)c2ccccc2[S@](=O)c2ccc(C(=O)NCc3ccc(OC)cc3)cc21`, for which the Potency was 8870 nM (active).

As for `CN1C(=O)c2ccccc2S(=O)c2ccc(C(=O)NCc3ccccc3)cc21` (stereo unspecified), the Potency is 560 nM (active).

Take `CN1C(=O)c2ccccc2[S@](=O)c2ccc(C(=O)NCc3ccc(Cl)cc3)cc21`: the Potency is 445 nM (active).

`CCN1C(=O)c2ccccc2[S@@](=O)c2ccc(C(=O)NCc3ccc(OC)cc3)cc21`: the activity, negative = inhibition was -112%.

As to `CN1C(=O)c2ccccc2S(=O)c2ccc(C(=O)NCCN3CCCCC3)cc21` (stereo unspecified), the Potency is 112 nM (active).

For the compound `CN1C(=O)c2ccccc2[S@](=O)c2ccc(C(=O)NCCN3CCCC3)cc21`, the Potency is 4450 nM (active).

Regarding `CCN1C(=O)c2ccccc2S(=O)c2ccc(C(=O)Nc3ccccc3)cc21` (stereo unspecified), the Potency is 141 nM (active).

Consider `CCN1C(=O)c2ccccc2S(=O)c2ccc(NC(=O)Cc3ccc(F)cc3)cc21` (stereo unspecified), for which the Potency was 223 nM (active).

On to `CN1C(=O)c2ccccc2S(=O)c2ccc(C(=O)NCCN3CCCC3)cc21` (stereo unspecified), for which the Potency was 280 nM (active).

Turning to `CN1C(=O)c2ccccc2S(=O)c2ccc(C(=O)NCCc3cccs3)cc21` (stereo unspecified), the Potency is 88.7 nM (active).
